In PubChem BioAssay AID651739 (Broad Institute, 2012):
In all, about 5,600 compounds went through this assay and about 4,100 (73%) were called active. Roughly 4% stayed inconclusive and do not appear here.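 The calls were made as follows: active = mean replicate inhibition above about 95% and at least 55% of replicates individually reaching it (limit read from the data); inconclusive = only one of the two criteria is met; inactive = neither criterion is met.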 The set was probably picked from earlier hits. The list is a sample of the results.

Assay: T. cruzi intracellular proliferation inhibitors, confirmation, cell-based, NIH3T3 host, beta-gal parasite, luminescence, cherry-pick (AID 651739)
Details: T. cruzi beta-gal in NIH3T3, GalScreen luminescence, 90 h; at 8.35 µM; hits give high values
In the case of `CCC(=O)N1CC[C@@H]2[C@@H](CO)N(C)c3ccc(-c4ccc(F)cc4)cc3[C@@H]21`, the inhibition is reported as 102% (active). With `C[C@H](CO)N1C[C@H](C)[C@@H](CN(C)Cc2ccc(-c3ccccc3)cc2)Oc2ccc(NC(=O)CCC(F)(F)F)cc2CC1=O` the inhibition was 92.4% (inactive). In the case of `COc1ccc(NC(=O)N(C)C[C@@H]2Oc3c(NC(=O)NC4CCCCC4)cccc3C(=O)N([C@@H](C)CO)C[C@@H]2C)cc1`, the inhibition is reported as 51.2% (inactive). In the case of `Cc1ccc(S(=O)(=O)N(C)C[C@@H]2Oc3ncc(-c4cc5ccccc5o4)cc3C(=O)N([C@H](C)CO)C[C@@H]2C)cc1`, the inhibition is reported as 105% (active). With `C[C@@H]1CN([C@@H](C)CO)S(=O)(=O)c2ccc(C#CCN(C)C)cc2O[C@H]1CN(C)C(=O)C1CC1` the inhibition was 110% (active). For `Cc1ccc(S(=O)(=O)Nc2ccc3c(c2)C(=O)N([C@H](C)CO)C[C@H](C)[C@H](CN(C)C(=O)Nc2ccc(F)cc2)OCCCC[C@H](C)O3)cc1`, the inhibition was 108% (active). With `COCC#Cc1ccc([C@@H]2[C@H](CO)N3CCCCN(C(=O)CN(C)C)C[C@@H]23)cc1` the inhibition was 57.7% (inactive). For `COc1ccc(C#Cc2ccc([C@@H]3[C@@H](CO)N4CCCCN(C(=O)c5ccncc5)C[C@@H]34)cc2)cc1`, the inhibition was 80.6% (inactive). For `O=C(c1ccncc1)N1CCCCN2[C@H](CO)[C@H](c3ccc(-c4ccccc4)cc3)[C@H]2C1`, the inhibition was 105% (active). With `O=C(Nc1ccc(Cl)cc1)N[C@@H]1CC[C@@H](CCNC(=O)c2ccccc2F)O[C@H]1CO` the inhibition was 45.6% (inactive). In the case of `C[C@@H]1CN([C@@H](C)CO)S(=O)(=O)c2ccc(C#Cc3ccc(F)cc3)cc2O[C@H]1CN(C)C(=O)NC1CCCC1`, the inhibition is reported as 105% (active). For `Cc1ccc(S(=O)(=O)N(C)C[C@H]2OCCCC[C@H](C)Oc3ccc(NC(=O)Cc4ccccc4)cc3C(=O)N([C@@H](C)CO)C[C@@H]2C)cc1`, the inhibition was 110% (active). For `O=C(Nc1ccccc1F)N1CCCCN2[C@H](CO)[C@@H](c3ccc(-c4cccnc4)cc3)[C@H]2C1`, the inhibition was 61.1% (inactive). With `OC[C@@H]1[C@H](c2ccc(C#CC3(O)CCCC3)cc2)[C@H]2CN(Cc3cncnc3)CCCCN12` the inhibition was 99.2% (active). In the case of `C[C@H](CO)N1C[C@H](C)[C@H](CN(C)Cc2cccnc2)Oc2cc(C#CC3CCCC3)ccc2S1(=O)=O`, the inhibition is reported as 108% (active). For `C[C@@H]1CN([C@@H](C)CO)C(=O)c2cc(NC(=O)Nc3ccc4c(c3)OCO4)ccc2O[C@@H]1CN(C)Cc1ccc(Oc2ccccc2)cc1`, the inhibition was 101% (active). In the case of `Cc1noc(C)c1S(=O)(=O)N(C)C[C@H]1Oc2ccc(N(C)C)cc2CC(=O)N([C@H](C)CO)C[C@@H]1C`, the inhibition is reported as -37.8% (inactive). In the case of `C[C@@H]1CN([C@H](C)CO)S(=O)(=O)c2ccc(C3=CCCC3)cc2O[C@H]1CN(C)Cc1ccccc1F`, the inhibition is reported as 99.3% (active). For `Cc1ccc(S(=O)(=O)N(C)C[C@@H]2OCCCC[C@@H](C)Oc3ccc(NS(=O)(=O)c4ccc(F)cc4)cc3C(=O)N([C@H](C)CO)C[C@H]2C)cc1`, the inhibition was 97.7% (active). With `CCC(=O)N1CC[C@@H]2[C@@H](CO)N(C)c3ccc(-c4cccc(OC)c4)cc3[C@@H]21` the inhibition was 99.1% (active). In the case of `C[C@@H]1CCCCO[C@@H](CN(C)Cc2ccc(C(F)(F)F)cc2)[C@@H](C)CN([C@H](C)CO)C(=O)c2cc(NC(=O)Nc3ccccc3)ccc2O1`, the inhibition is reported as 105% (active). In the case of `OC[C@H]1[C@H](c2ccc(-c3cccc(F)c3)cc2)[C@@H]2CN(Cc3cncnc3)CCCCN12`, the inhibition is reported as 82.2% (inactive). In the case of `O=C(c1cccc(F)c1)N1CC[C@@H]2[C@@H](CO)Nc3ccc(C#Cc4cccc(F)c4)cc3[C@@H]21`, the inhibition is reported as 106% (active). For `C[C@@H]1CN([C@H](C)CO)C(=O)c2cccc(NC(=O)c3ccc(-c4nccs4)cc3)c2O[C@@H]1CN(C)C(=O)Nc1ccc(C(F)(F)F)cc1`, the inhibition was 104% (active). With `C[C@@H]1CN([C@@H](C)CO)S(=O)(=O)c2ccc(-c3cccc(F)c3)cc2O[C@@H]1CN(C)S(=O)(=O)c1ccccc1` the inhibition was 104% (active). In the case of `C[C@H]1CN([C@@H](C)CO)C(=O)c2ccccc2-c2ccccc2CO[C@@H]1CN(C)S(=O)(=O)c1ccc(C(F)(F)F)cc1`, the inhibition is reported as 99.2% (active). With `CC(C)(C)[S@@](=O)N1Cc2cc(C(=O)NCc3ccc4c(c3)OCO4)nc(-c3cccc(-c4ccccc4)c3)c2[C@H]1CCO` the inhibition was 105% (active). In the case of `CCCN(C)C[C@@H]1Oc2cc(C#Cc3ccc(F)cc3)ccc2S(=O)(=O)N([C@H](C)CO)C[C@H]1C`, the inhibition is reported as 108% (active). In the case of `O=C(Nc1cc(Cl)cc(Cl)c1)N[C@H]1CC[C@@H](CCNS(=O)(=O)c2cccc(F)c2)O[C@H]1CO`, the inhibition is reported as 113% (active). In the case of `COc1ccccc1C#Cc1ccc([C@H]2[C@H](CO)N3CCCCN(C(=O)C4CCC4)C[C@@H]23)cc1`, the inhibition is reported as 114% (active). For `CN1c2ccc(-c3ccccc3)cc2[C@H]2[C@H](CCN2C(=O)Cc2ccccn2)[C@H]1CO`, the inhibition was 88.9% (inactive). In the case of `C[C@@H]1CCCCO[C@@H](CN(C)CC2CC2)[C@H](C)CN([C@H](C)CO)C(=O)c2cc(NC(=O)C3CCCCC3)ccc2O1`, the inhibition is reported as 99.2% (active). In the case of `CCc1cnc(N2[C@H](C#N)[C@H](c3ccc(C4=CCCC4)cc3)[C@@H]2CO)s1`, the inhibition is reported as 106% (active). In the case of `CC(=O)NC[C@@H]1[C@@H](c2ccc(-c3ccccc3F)cc2)[C@@H](CO)N1C(=O)C1CC1`, the inhibition is reported as 15.9% (inactive). For `CC(=O)N1[C@H](CNC(=O)C2CC2)[C@@H](c2ccc(-c3cccc(F)c3)cc2)[C@@H]1CO`, the inhibition was 19.2% (inactive). For `C[C@@H]1CN([C@@H](C)CO)C(=O)c2cc(NC(=O)Nc3cccc4ccccc34)ccc2O[C@@H](C)CCCCO[C@H]1CN(C)Cc1ccccc1`, the inhibition was 107% (active). For `OC[C@@H]1[C@H](c2ccc(C#CC3CC3)cc2)[C@@H]2CN(CCC(F)(F)F)CCCCN12`, the inhibition was 105% (active). With `C[C@@H]1CCCCO[C@H](CN(C)Cc2ccccc2)[C@@H](C)CN([C@@H](C)CO)C(=O)c2cc(NC(=O)Nc3ccc(F)cc3)ccc2O1` the inhibition was 101% (active). With `CCC(=O)N(C)C[C@@H]1Oc2cc(C#CCN(C)C)ccc2S(=O)(=O)N([C@H](C)CO)C[C@H]1C` the inhibition was 98.5% (active). With `CCCC#Cc1ccc2c(c1)O[C@H](CN(C)C(=O)CC)[C@@H](C)CN([C@H](C)CO)S2(=O)=O` the inhibition was 99.3% (active).
